These results are taken from PubChem BioAssay AID720707 (National Center for Advancing Translational Sciences (NCATS), 2013).

The campaign covered roughly 360,000 compounds. About 270 (0.075%) were called active. A call without a number means that no potency is given here. The call rests on the fitted dose curve; in most records, active means well fitted activation curve with a large enough effect; inconclusive means small, poorly fitted or top-dose-only effect; inactive means no such curve, though single readings can be large or run the other way. Many of the other results were omitted from the sample, so actives are more common in it than they were.
Potency means the concentration at half of the fitted maximal effect.

Chain of Rap guanine nucleotide exchange factor 3 (Homo sapiens) (O95398 whole entry, looked up): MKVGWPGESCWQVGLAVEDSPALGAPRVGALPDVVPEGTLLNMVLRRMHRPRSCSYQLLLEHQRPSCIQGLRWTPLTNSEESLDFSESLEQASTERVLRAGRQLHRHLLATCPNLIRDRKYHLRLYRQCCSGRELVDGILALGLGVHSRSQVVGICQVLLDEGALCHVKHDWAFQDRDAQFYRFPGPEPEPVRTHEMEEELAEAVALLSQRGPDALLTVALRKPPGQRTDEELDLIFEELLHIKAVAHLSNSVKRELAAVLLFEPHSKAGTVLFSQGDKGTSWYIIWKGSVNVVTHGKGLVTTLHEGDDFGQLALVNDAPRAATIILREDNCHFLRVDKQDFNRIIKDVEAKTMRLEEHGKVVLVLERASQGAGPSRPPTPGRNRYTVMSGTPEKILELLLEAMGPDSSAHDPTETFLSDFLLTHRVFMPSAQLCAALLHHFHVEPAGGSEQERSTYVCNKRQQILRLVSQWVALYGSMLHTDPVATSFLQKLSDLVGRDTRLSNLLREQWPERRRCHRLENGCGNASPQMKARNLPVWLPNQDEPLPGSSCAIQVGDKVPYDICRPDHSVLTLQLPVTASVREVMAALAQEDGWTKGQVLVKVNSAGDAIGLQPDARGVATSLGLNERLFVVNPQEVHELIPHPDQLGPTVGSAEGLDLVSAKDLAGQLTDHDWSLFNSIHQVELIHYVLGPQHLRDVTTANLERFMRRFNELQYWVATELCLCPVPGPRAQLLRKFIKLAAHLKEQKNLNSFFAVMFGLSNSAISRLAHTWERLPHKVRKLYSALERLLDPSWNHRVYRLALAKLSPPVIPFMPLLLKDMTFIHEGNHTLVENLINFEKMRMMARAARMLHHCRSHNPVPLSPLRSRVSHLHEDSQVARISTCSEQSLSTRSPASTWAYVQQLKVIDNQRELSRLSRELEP

The assay has as its target Rap guanine nucleotide exchange factor 3 (Homo sapiens) (UniProt O95398). The assay is described as follows: qHTS for Agonist of cAMP-regulated guanine nucleotide exchange factor 3 (EPAC1): primary screen. Further: nearly all actives have a fitted effect of over 60% in size. To be noted: biochemical assay; series mostly up to 154 µM. The source says: In multi-cellular eukaryotic organisms, the effects of cAMP are transduced by two ubiquitously-expressed intracellular cAMP receptors, the classic protein kinase A/cAMP-dependent protein kinase (PKA/cAPK) and the more recently discovered exchange protein directly activated by cAMP/cAMP-regulated guanine nucleotide exchange factor (EPAC/cAMP-GEF). Both PKA and EPAC are ubiquitously expressed in all tissues, and an increase in intracellular cAMP levels will lead to the activation of both PKA and EPAC. Therefore, careful dissections of the individual role and relative contribution of EPAC and PKA within the overall cAMP signaling in various model systems are critical for further elucidating the mechanism of cAMP signaling. To date no EPAC-specific antagonists and agonist, as well as isoform-specific agonists have been reported, and developing EPAC-specific pharmacological probes to determine the physiological functions that EPAC play in the overall cAMP-mediated signaling remains a major challenge within the research field. Furthermore, identified regulators of EPAC may lead to new mechanism-based therapeutic strategies specifically targeting the EPAC / cAMP-signaling components as EPAC has been implicated to play important roles in major human pathological conditions such as diabetes, heart disease, and cancer.
This qHTS will be used to screen the Molecular Libraries Small Molecule Repository (MLSMR) as a concentration-titration series using the NCGC unique quantitative screening (qHTS) platform to find activators for EPAC1. In addition, this assay will also be used as a counterscreen for the EPAC2 qHTS. This fluorescent based assay is developed and validated for EPAC1 that measures exchange using EPAC effector Rap1 complex with BODIPY-GDP, a GDP analog with a tethered fluorophores. Activators are identified by monitoring the change in fluorescence signal as the exchanged free BODIPY-GDP has a reduced fluorescence compared to Rap1-bound BODIPY-GDP. Increase in signal (activation) is the desired outcome for the EPAC1 agonist while no activity in this assay is desired for the EPAC2 agonist counterscreen.
[1] de Rooij, J., Zwartkruis, F. J., Verheijen, M. H., Cool, R. H., Nijman, S. M., Wittinghofer, A., and Bos, J.L. (1998) Nature 396, 474-477
NIH Chemical Genomics Center [NCGC]
NIH Molecular Libraries Probe Centers Network [MLPCN]
Assay Submitter (PI): Xiaodong Cheng, The University of Texas Medical Branch
Briefly, three uL of reagents (100 nM EPAC1, 250 nM RAP1B-BODIPY-GDP, 50 uM GDP) were dispensed into a 1536-well Greiner black solid-bottom medium binding assay plate. Controls and test compounds (23 nL) were transferred to the plate via a Kalypsys pin tool equipped with a 1536-pin array. The plates were centrifuged at 1,000 rpm for 15 seconds followed by 5 minute incubation at room temperature. The assay plates were read at 5 minute intervals for 30 minutes in the ViewLux plate reader using 480nm excitation and 540nm emission filters. The results were normalized to the agonist positive control of 6.5 mM cAMP.
A general note: In qHTS, concentration-response curves come from the screen itself.
In the case of `CC(=O)c1c(C)[nH]c(C(=O)OCC(=O)Nc2sc3c(c2C#N)CCCC3)c1C`, the Potency result is “inactive”.
To `O=C(c1ccccc1)N1CCC(CC2CC(c3ccc(Cl)cc3)=NO2)(C(=O)NCC2CCCCC2)CC1` (stereo not given) belongs “inactive”.
As to `CC(C)(C)c1ccc(SCCc2ccncc2)cc1`, the Potency result is “inactive”.
With `O=c1ccc2c(-c3ccccc3S(=O)(=O)O)c3ccc(O)c(O)c3oc-2c1O` the entry was “inactive”; with `Cc1noc(C)c1CSCC(=O)Nc1ccc(Br)cc1Cl`, “inactive”; with `OCCN1CCOCCOCCN(CCO)CCN(CCO)CC1`, “inactive”.
With `Cc1cccc(OCC(O)Cn2c(N3CCCCC3)nc3c2c(=O)[nH]c(=O)n3C)c1` (stereo not given) the entry was “inactive”.
To `C[n+]1ccc(/C=C/c2c[nH]c3ccccc23)cc1` belongs 100 µM (active); to `Cc1cc(NS(=O)(=O)c2ccc(NC(=O)C(C)Oc3cccc(C)c3C)cc2)nc(C)n1` (stereo not given), “inactive”; to `O=C(O)C1=C[C@H](c2cccs2)C[C@H](OCCCCO)O1`, “inactive”.
For `Cc1ccc([C@H]2C[C@H](O)[C@@H](n3cc(COC(=O)c4ccccc4)nn3)CN2C(=O)C2CCCCC2)cc1`, the Potency result is “inactive”.
To `Cc1ccc(C(=O)OCC(=O)NCc2cc(C)c(O)c(C)c2)cc1S(=O)(=O)N1CCCCC1` belongs “inactive”; to `N#CCCn1ncc2ccccc21`, “inactive”.
For `C/C=C/c1ccc(OCC(=O)NNC(=O)CN(C)S(=O)(=O)c2ccc(C)cc2)c(OC)c1`, the Potency result was “inactive”.
With `O=C(NC(C(=O)NCCN1CCOCC1)C12CC3CC(CC(C3)C1)C2)C1CCCCC1` (stereo not given) the entry was “inactive”; with `CCN(CC)S(=O)(=O)c1cc([N+](=O)[O-])ccc1NNC(=O)Nc1ccccc1`, “inactive”; with `COCC(C)n1c(C)cc(C(=O)CSc2cc(C)c3ccccc3n2)c1C` (stereo not given), “inactive”.
To `NC(=O)C1CCN(C(=O)COc2ccc3c4c(c(=O)oc3c2)CCC4)CC1` belongs “inactive”; to `Cc1cccc(CCNS(=O)(=O)c2ccc(S(=O)(=O)NC3CCCC3)cc2)c1`, “inactive”; to `COc1ccc(NC(=O)C2CCC(CNS(=O)(=O)c3csc(C(N)=O)c3)CC2)cc1OC` (stereo not given), “inactive”.
To `O=C1CC2(CC(c3ccc(Cl)cc3)=NO2)C(=O)N1c1ccccc1` (stereo not given) belongs “inactive”; to `Cc1ccc(CN2CCN(c3ccccc3Cl)CC2)o1`, “inactive”; to `COc1ccc(N2CCN(C(=O)CN3C(=O)COc4ccccc43)CC2)cc1`, “inactive”.
As to `COc1cccc(C(=O)N2CCC(n3nccc3NC(=O)C3CCOC3)CC2)c1` (stereo not given), the Potency entry was “inactive”.
With `CCOc1ccccc1C(=O)NC1CC2CCCC(C1)N2Cc1ccccc1` (stereo not given) the entry was “inactive”; with `Cc1cc(OCC(=O)N(C)c2c(N)n(Cc3ccccc3)c(=O)[nH]c2=O)c(C(C)C)cc1Cl`, “inactive”; with `N#CCCCn1c(O)c(N=NC(=O)C(O)c2ccccc2)c2ccccc21` (stereo not given), “inactive”.
In the case of `COc1ccc(C(=O)COC(=O)Cn2cnc3c2c(=O)n(C)c(=O)n3C)c(OC)c1`, the Potency result is “inactive”.
For the compound `C(#CCN1CCOCC1)CCCN1CCOCC1`, the Potency entry is “inactive”.
To `Cc1ccc(C(C)C)c(OCc2nnc(SCC(=O)Nc3nccs3)n2C)c1` belongs “inactive”; to `CC(C)COC(=O)c1ccc(NC(=O)C2C3C=CC(C3)C2C(=O)O)cc1` (stereo not given), “inactive”.
Regarding `CC(=O)N1c2ccc(S(=O)(=O)N3CCCC(C(=O)NCc4ccc(Cl)cc4)C3)cc2CC1C` (stereo not given), the Potency result was “inactive”.
To `N#C/C(=C\N1CCOCC1)S(=O)(=O)c1ccc(Cl)cc1` belongs “inactive”; to `Cn1c(NC(=O)c2ccco2)c(-c2ccccc2Cl)c(=O)c2ccccc21`, “inactive”.
With `CCCc1ccc(OCC(O)CN2CCN(CCO)CC2)cc1` (stereo not given) the entry was “inactive”; with `O=C(CCN1C(=O)c2ccncc2C1=O)Nc1cc(F)ccc1F`, “inactive”.
`COCCN1C(=O)c2oc3c(C)cc(C)cc3c(=O)c2C1c1cccc(O)c1` (stereo not given): the Potency entry was “inactive”.
With `COc1cncc(-c2cnc3sc(NCCc4ccccn4)nn23)c1` the entry was “inactive”; with `NC(=O)C1=C[C@H](c2csc3ccccc23)C[C@H](OCc2ccc(CO)cc2)O1`, “inactive”.
With `Cc1ccccc1N1C(=O)C2ON(c3ccccc3)C(c3ccncc3)C2C1=O` (stereo not given) the entry was “inactive”.
With `COc1ccc(C2NCCCC2c2ccccc2)cc1` (stereo not given) the entry was “inactive”; with `COc1cccc(-c2ccc3c(c2)S(=O)(=O)c2cccc(C(=O)O)c2C3=O)c1OC`, “inactive”; with `Cc1nn(C)cc1N1C(=O)c2cccc3c(N)ccc(c23)C1=O`, 89.1 µM (active).
`CCCCC(=O)N(c1ccc(OC)cc1)C1C=CS(=O)(=O)C1` (stereo not given): the Potency entry was “inactive”.
To `Cc1ccccc1Cn1c2ccccc2c2cnn(CC(=O)NCc3ccco3)c(=O)c21` belongs “inactive”; to `Cc1ccc2c(CSc3nncs3)cc(=O)oc2c1`, “inactive”; to `O=C(COc1ccc2ccccc2c1)N1CCN(C(=O)c2cccs2)CC1`, “inactive”.
To `O=C(Nc1ccccc1Cl)NC1(C(=O)N2CCOCC2)CCCCC1` belongs “inactive”; to `CCOc1cc(/C=C2/N=C(c3ccc(C(C)(C)C)cc3)OC2=O)cc(Cl)c1OS(C)(=O)=O`, “inactive”; to `CCOc1ccc(S(=O)(=O)N/N=C(\C)c2ccc(Cl)c(Cl)c2Cl)cc1`, “inactive”.
Turning to `Cc1ccc(Cl)cc1NC(=O)COC(=O)CC(C)(C)C`, the Potency result is “inactive”.
`CCOc1ccc(-c2n[nH]c(=S)n2/N=C/c2cc3c(cc2[N+](=O)[O-])OCO3)cc1`: the Potency result is “inactive”.
`CC(C)(C)n1nnnc1C(c1ccccc1F)N1CCN(C(=O)c2ccco2)CC1` (stereo not given): the Potency entry is “inactive”.
With `COc1ccc(C)cc1NC(=O)CN1c2cccc3cccc(c23)S1(=O)=O` the entry was “inactive”.
To `Cc1nc(NC(=O)C23CCC(C)(C(=O)O2)C3(C)C)sc1C` (stereo not given) belongs “inactive”; to `COc1ccccc1N1CCN(S(=O)(=O)CCNC(=O)c2ccc(OC(C)C)cc2)CC1`, “inactive”; to `CCOC(=O)C(NS(=O)(=O)c1ccc(C)cc1)(C(F)(F)F)P(=O)(OCC(C)C)OCC(C)C` (stereo not given), “inactive”.
With `CCCCCn1c(SCCC(C)C)nc2c1c(=O)[nH]c(=O)n2C` the entry was “inactive”; with `Cc1ccc(S(=O)(=O)N(C)C)cc1NC(=O)C1Cc2ccccc2CN1C(=O)c1ccco1` (stereo not given), “inactive”.
As to `O=S(=O)(c1cccc(-c2nnc(SC(F)F)n2-c2ccccc2)c1)N1CCCCC1`, the Potency entry was “inactive”.
To `CCc1c(C)sc(NC(=O)OC)c1C(=O)N1CCOCC1` belongs “inactive”; to `Cc1ccc(NS(=O)(=O)c2cn(C)c(=O)n(C)c2=O)c(C)c1`, “inactive”; to `CNC(=O)C1CC(=O)N(c2ccc(OCC(=O)Nc3ccccc3C)cc2)C1` (stereo not given), “inactive”.
For the compound `O=S1(=O)N=C(N(CCO)/N=C/c2ccccc2F)c2ccccc21`, the Potency result is “inactive”.
To `CCC1(c2ccccc2)NC(=O)N(CC(=O)Nc2ccccc2C(=O)NC2CCCC2)C1=O` (stereo not given) belongs “inactive”; to `CN(CC(O)COc1ccc(S(=O)(=O)N2CCOCC2)cc1Cl)C1CCCCC1` (stereo not given), “inactive”; to `Cc1ccc(Cl)cc1NC(=O)COC(=O)C1CCCCC1`, “inactive”.
To `COC(=O)c1c(C)cc(O)c(C)c1O` belongs “inactive”.
With `CC(C)Cc1nnc(NC(=O)CN2C(=O)NC3(CCCCC3)C2=O)s1` the entry was “inactive”; with `O=C(O)C1=NN(c2c(F)c(F)cc(F)c2F)C(=O)CC1`, “inactive”; with `CCN(CC(=O)Nc1c(F)cccc1F)C(=O)Cc1cccs1`, “inactive”.
As for `CCOC(=O)/C(C#N)=C/c1ccc(N2CCN(Cc3ccccc3)CC2)cc1`, the Potency was 89.1 µM (active).
Take `CC1CCN(c2ccc3c(c2)S(=O)(=O)c2cc(C(=O)O)ccc2C3=O)CC1`: the Potency entry was “inactive”.
With `CCOC(=O)c1c(NC(=O)CNC2CCCc3ccccc32)sc(C(N)=O)c1C` (stereo not given) the entry was “inactive”; with `Cn1c(=O)[nH]c(=O)c2c1[nH]c(=S)n2Cc1ccccc1`, “inactive”.
`O=C(CSc1nnc(-c2ccncc2)o1)NCc1ccc(Cl)cc1`: the Potency entry was “inactive”.
With `O=C1CCC(=O)N1CCOP1(=O)COc2ccccc2OC1` the entry was “inactive”.
To `CCc1c(O)nc(SCC(=O)N2CCCCC2)n(-c2ccccc2C)c1=O` belongs “inactive”; to `Cc1n[nH]c(=O)c2c1nnn2Cc1ccc(F)cc1`, “inactive”; to `Cc1cc(C)cc(NC(=O)C(c2ccccc2)N2CCN(CC(=O)N3CCCC3)CC2)c1` (stereo not given), “inactive”.
